“And” between values parts separate entries of the source, which are not always exact repeats. Equal entries are not always repeated. The source made the active and inactive calls. How the source made its calls: active means hit-call score of the fitted dose curve at least 0.9, where 1 is the maximum; inactive means score below 0.9.
Read-out: Vascular cell adhesion molecule 1 (VCAM1), VCAM1 (gene 7412)
Test: BSK_CASM3C_VCAM1: BioMAP Diversity Plus: CASM3C Assay for Vascular cell adhesion molecule 1 (VCAM1) Biomarker Activity (AID 2283055);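 further: VCAM-1 protein level quantified by ELISA on the cells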
Conditions: primary human coronary artery smooth muscle cells; actives raise or lower the signal

How did the outcome turn out when `CCOS(=O)(=O)OCC` was run?
The outcome was “inactive”.

`c1nc[nH]n1` was tested. Which outcome did it give?
The outcome was “inactive”.

For `CC(Cc1ccc(OCC(=O)O)cc1)NCC(O)c1csc(C(F)(F)F)n1` (centres undefined), which outcome is on record?
The outcome was “inactive”.

How did the outcome turn out when `CCOP(=S)(NC(C)C)Oc1ccccc1C(=O)OC(C)C` (centres undefined) was run?
The outcome was “inactive”.

How did the outcome turn out when `Nc1ccc2ccccc2c1` was run?
Its outcome is “inactive”.

Which outcome does the source give for `CCOP(=S)(OCC)SCn1nnc2ccccc2c1=O` here?
Its outcome is “inactive”.

For `CCNc1nc(Cl)nc(NC(C)(C)C)n1`, which outcome is on record?
The outcome was “inactive”.

For `O=[N+]([O-])c1ccc(Cl)c(Cl)c1`, which outcome is on record?
The outcome was “inactive”.

For `COCCOCCO`, which outcome is on record?
The outcome was “inactive”.

With `CN(C)C(=O)Cl` as the molecule, how does the outcome read?
The outcome was “inactive”.

How did the outcome turn out when `Cc1c([N+](=O)[O-])cc2c(c1[N+](=O)[O-])C(C)(C)CC2(C)C` was run?
Its outcome is “inactive”.

Which outcome does the source give for `Cc1ccc([N+](=O)[O-])cc1C` here?
Its outcome is “inactive”.

`CCN(CC)c1ccccc1` was tested. Which outcome did it give?
Its outcome is “inactive”.

How did the AC50 turn out when `ClC(Cl)=C(c1ccc(Cl)cc1)c1ccccc1Cl` was run?
The AC50 was 20 µM (active).

`CCOc1ccc(C(C)(C)COCc2cccc(Oc3ccccc3)c2)cc1` was tested. Which outcome did it give?
Its outcome is “inactive”.

For `COP(=O)(CCC(=O)NCO)OC`, which outcome is on record?
Its outcome is “inactive”.

For `CCOP(=S)(Oc1ccc([N+](=O)[O-])cc1)c1ccccc1` (centres undefined), which outcome is on record?
Its outcome is “inactive”.

For `CC(Cl)CN(C)C` (centres undefined), which outcome is on record?
The outcome was “inactive”.

`OCC1CO1` (centres undefined) was tested. Which outcome did it give?
The outcome was “inactive”.

With `Cc1ccc(O)cc1C` as the molecule, how does the outcome read?
The outcome was “inactive”.

`C=CC(=O)OCC(F)(F)C(F)F` was tested. Which AC50 did it give?
The AC50 was 23.9 µM (active) and 21.1 µM (active).

`c1cc2c3c(cccc3c1)CC2` was tested. Which outcome did it give?
The outcome was “inactive”.

Which outcome does the source give for `Nc1ccc(Cl)cc1` here?
The outcome was “inactive”.

How did the outcome turn out when `CC(C)(C)OOC(C)(C)C` was run?
The outcome was “inactive”.

`CC(C)(C)c1ccccc1OP(=O)(Oc1ccccc1)Oc1ccccc1` was tested. Which AC50 did it give?
The AC50 was 18.7 µM (active).

With `Cc1cccc(N)c1` as the molecule, how does the outcome read?
The outcome was “inactive”.

`O=P1(N(CCCl)CCCl)NCCCO1` (centres undefined) was tested. Which outcome did it give?
Its outcome is “inactive”.

With `O=S(=O)(F)C(F)(F)C(F)(F)C(F)(F)C(F)(F)C(F)(F)C(F)(F)C(F)(F)C(F)(F)F` as the molecule, how does the outcome read?
The outcome was “inactive”.

Read-out: Collagen III, COL3A1 (gene 1281)
Test: BSK_hDFCGF_CollagenIII: BioMAP Diversity Plus: hDFCGF Assay for Collagen III Biomarker Activity (AID 2283056)
Conditions: primary human foreskin fibroblasts; actives raise or lower the signal
How it was run: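 ELISA readout of Collagen III in human dermal (foreskin) fibroblasts, taken 24 h post-treatment. Gain or loss relative to DMSO vehicle fitted in both directions.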

With `CCOS(=O)(=O)OCC` as the molecule, how does the outcome read?
Its outcome is “inactive”.

With `c1nc[nH]n1` as the molecule, how does the outcome read?
The outcome was “inactive”.

Which outcome does the source give for `CC(Cc1ccc(OCC(=O)O)cc1)NCC(O)c1csc(C(F)(F)F)n1` (centres undefined) here?
The outcome was “inactive”.

For `CCOP(=S)(NC(C)C)Oc1ccccc1C(=O)OC(C)C` (centres undefined), which outcome is on record?
The outcome was “inactive”.

With `Nc1ccc2ccccc2c1` as the molecule, how does the outcome read?
The outcome was “inactive”.

For `CCOP(=S)(OCC)SCn1nnc2ccccc2c1=O`, which outcome is on record?
Its outcome is “inactive”.

How did the outcome turn out when `CCNc1nc(Cl)nc(NC(C)(C)C)n1` was run?
Its outcome is “inactive”.

Which outcome does the source give for `O=[N+]([O-])c1ccc(Cl)c(Cl)c1` here?
Its outcome is “inactive”.

`COCCOCCO` was tested. Which outcome did it give?
Its outcome is “inactive”.

`CN(C)C(=O)Cl` was tested. Which outcome did it give?
Its outcome is “inactive”.

For `Cc1c([N+](=O)[O-])cc2c(c1[N+](=O)[O-])C(C)(C)CC2(C)C`, which AC50 is on record?
Its AC50 is 3.32 µM (active).

`Cc1ccc([N+](=O)[O-])cc1C` was tested. Which outcome did it give?
Its outcome is “inactive”.

Which outcome does the source give for `CCN(CC)c1ccccc1` here?
The outcome was “inactive”.

With `ClC(Cl)=C(c1ccc(Cl)cc1)c1ccccc1Cl` as the molecule, how does the AC50 read?
The AC50 was 2.45 µM (active).

Which outcome does the source give for `CCOc1ccc(C(C)(C)COCc2cccc(Oc3ccccc3)c2)cc1` here?
The outcome was “inactive”.

How did the outcome turn out when `COP(=O)(CCC(=O)NCO)OC` was run?
The outcome was “inactive”.

For `CCOP(=S)(Oc1ccc([N+](=O)[O-])cc1)c1ccccc1` (centres undefined), which AC50 is on record?
The AC50 was 8.08 µM (active).

Which outcome does the source give for `CC(Cl)CN(C)C` (centres undefined) here?
The outcome was “inactive”.

How did the outcome turn out when `OCC1CO1` (centres undefined) was run?
The outcome was “inactive”.

`Cc1ccc(O)cc1C` was tested. Which outcome did it give?
Its outcome is “inactive”.

How did the AC50 turn out when `C=CC(=O)OCC(F)(F)C(F)F` was run?
Its AC50 is 994 nM (active) and 23.9 µM (active).

How did the outcome turn out when `c1cc2c3c(cccc3c1)CC2` was run?
Its outcome is “inactive”.

How did the outcome turn out when `Nc1ccc(Cl)cc1` was run?
Its outcome is “inactive”.

How did the outcome turn out when `CC(C)(C)OOC(C)(C)C` was run?
Its outcome is “inactive”.

How did the AC50 turn out when `CC(C)(C)c1ccccc1OP(=O)(Oc1ccccc1)Oc1ccccc1` was run?
The AC50 was 2.83 µM (active).

Which outcome does the source give for `Cc1cccc(N)c1` here?
The outcome was “inactive”.

How did the outcome turn out when `O=P1(N(CCCl)CCCl)NCCCO1` (centres undefined) was run?
Its outcome is “inactive”.

For `O=S(=O)(F)C(F)(F)C(F)(F)C(F)(F)C(F)(F)C(F)(F)C(F)(F)C(F)(F)C(F)(F)F`, which outcome is on record?
Its outcome is “inactive”.

Read-out: Interleukin-8 (IL8), CXCL8 (gene 3576)
Test: BSK_hDFCGF_IL8: BioMAP Diversity Plus: hDFCGF Assay for Interleukin-8 (IL8) Biomarker Activity (AID 2283058)
Conditions: primary human foreskin fibroblasts; actives raise or lower the signal
How it was run: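 IL-8 levels read by ELISA at 24 hours after dosing human skin fibroblast cultures. Parallel SRB staining assessed overt cytotoxicity, and gain or loss of signal was fitted against DMSO control.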

With `CCOS(=O)(=O)OCC` as the molecule, how does the outcome read?
The outcome was “inactive”.

With `c1nc[nH]n1` as the molecule, how does the outcome read?
The outcome was “inactive”.

For `CC(Cc1ccc(OCC(=O)O)cc1)NCC(O)c1csc(C(F)(F)F)n1` (centres undefined), which outcome is on record?
The outcome was “inactive”.

How did the outcome turn out when `CCOP(=S)(NC(C)C)Oc1ccccc1C(=O)OC(C)C` (centres undefined) was run?
Its outcome is “inactive”.

With `Nc1ccc2ccccc2c1` as the molecule, how does the outcome read?
The outcome was “inactive”.

For `CCOP(=S)(OCC)SCn1nnc2ccccc2c1=O`, which outcome is on record?
The outcome was “inactive”.

How did the outcome turn out when `CCNc1nc(Cl)nc(NC(C)(C)C)n1` was run?
The outcome was “inactive”.

How did the outcome turn out when `O=[N+]([O-])c1ccc(Cl)c(Cl)c1` was run?
Its outcome is “inactive”.

`COCCOCCO` was tested. Which outcome did it give?
The outcome was “inactive”.

Which outcome does the source give for `CN(C)C(=O)Cl` here?
The outcome was “inactive”.

With `Cc1c([N+](=O)[O-])cc2c(c1[N+](=O)[O-])C(C)(C)CC2(C)C` as the molecule, how does the outcome read?
Its outcome is “inactive”.

How did the outcome turn out when `Cc1ccc([N+](=O)[O-])cc1C` was run?
Its outcome is “inactive”.

How did the outcome turn out when `CCN(CC)c1ccccc1` was run?
Its outcome is “inactive”.

How did the AC50 turn out when `ClC(Cl)=C(c1ccc(Cl)cc1)c1ccccc1Cl` was run?
The AC50 was 4.15 µM (active).

Which outcome does the source give for `CCOc1ccc(C(C)(C)COCc2cccc(Oc3ccccc3)c2)cc1` here?
The outcome was “inactive”.

How did the outcome turn out when `COP(=O)(CCC(=O)NCO)OC` was run?
Its outcome is “inactive”.

Which outcome does the source give for `CCOP(=S)(Oc1ccc([N+](=O)[O-])cc1)c1ccccc1` (centres undefined) here?
The outcome was “inactive”.

Which outcome does the source give for `CC(Cl)CN(C)C` (centres undefined) here?
Its outcome is “inactive”.

Which outcome does the source give for `OCC1CO1` (centres undefined) here?
The outcome was “inactive”.

`Cc1ccc(O)cc1C` was tested. Which outcome did it give?
The outcome was “inactive”.

Which AC50 does the source give for `C=CC(=O)OCC(F)(F)C(F)F` here?
Its AC50 is 49.8 µM (active) and 48.3 µM (active).

Which outcome does the source give for `c1cc2c3c(cccc3c1)CC2` here?
Its outcome is “inactive”.

Which outcome does the source give for `Nc1ccc(Cl)cc1` here?
Its outcome is “inactive”.

For `CC(C)(C)OOC(C)(C)C`, which outcome is on record?
The outcome was “inactive”.

`CC(C)(C)c1ccccc1OP(=O)(Oc1ccccc1)Oc1ccccc1` was tested. Which outcome did it give?
Its outcome is “inactive”.

Which outcome does the source give for `Cc1cccc(N)c1` here?
Its outcome is “inactive”.

With `O=P1(N(CCCl)CCCl)NCCCO1` (centres undefined) as the molecule, how does the outcome read?
Its outcome is “inactive”.

How did the outcome turn out when `O=S(=O)(F)C(F)(F)C(F)(F)C(F)(F)C(F)(F)C(F)(F)C(F)(F)C(F)(F)C(F)(F)F` was run?
The outcome was “inactive”.
